Test results: PubChem BioAssay AID1053144 (Broad Institute, 2014)
In all, about 3,400 compounds went through this assay and about 160 (4.7%) were called active.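 How the source made its calls: active means fitted curve reaches 30% activation at a concentration no higher than the top valid tested dose, luminescence rising; inconclusive means no clear call, values can overlap the other calls; inactive means signal moving opposite to the expected increase, plus the rest.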 A selection follows. Measured potencies and affinities stand elsewhere.

Assay: TCF/LEF reporter activation in neural progenitors – cell-based, iPS-derived NPC, luciferase, Wnt3a, cherry-pick, dose response (AID 1053144);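 further: Wnt3a stimulus is conditioned medium from Wnt3a-transfected mouse L cells at 5% in well; 0% = neutral control wells and 100% = CHIR-99021 positive control wells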
Settings: Wnt3a EC25, 24 h; series mostly up to 26 µM; activation: at the top concentration

activation, inactive:
COc1cccc(C(=O)NC2=NCCS2)c1 2.66%, Cc1ccc(C(=O)NC2=NCCS2)cc1 9.97%, Cc1cnc(C(=O)Nc2nnc(C(C)C)s2)cn1 7.46%, CCOC(=O)C1(NC(=O)C2(NC(=O)CN3C(=O)c4ccccc4C3=O)CCCC2)CCCC1 3.07%, O=c1c2ccccc2c(=O)n(-c2ccccc2)n1-c1ccccc1 0.139%, Cc1cccc(/C(N)=N/OC(=O)c2cccs2)c1 16.7%, Cc1cccc(/C(N)=N/OC(=O)c2ccncc2)c1 6.69%, CC(Sc1nncn1C)C(=O)Nc1ccc(N2CCCCC2)cc1 (stereo unspecified) 1.46%, O=C1c2ccccc2C(Nc2ccccc2)N1c1ccc(Cl)cn1 (stereo unspecified) 2.25%, COc1n[nH]c(C(=O)Nc2nc3ccccc3s2)c1[N+](=O)[O-] 13.5%, CN(C)S(=O)(=O)c1ccc(C(=O)NCCOc2ccccc2)cc1 11.9%, Cc1ccc(C(=O)CC(SCC(=O)O)c2ccc([N+](=O)[O-])cc2)cc1 (stereo unspecified) -14.7%, Cc1cc(C(=O)COC(=O)c2ccc(N)c([N+](=O)[O-])c2)c(C)n1Cc1ccc2c(c1)OCO2 5.38%, Nc1nc(Nc2ccccc2)sc1C(=O)c1ccccc1 19.5%, Cc1ccc2nc(NC(=O)c3ccc(Cl)s3)sc2c1 0.191%, Brc1ccc(-c2cn3ccccc3n2)cc1 14.5%, O=C(NCc1ccccn1)Nc1cccc(Cl)c1 8.88%, O=C(Nc1ccc(Cl)cc1)c1ccc(-c2ccccn2)s1 7.67%, C(=N\NCc1ccccc1)/c1ccc2ncccc2c1 4.68%, CN(C)c1ccc(N=Nc2cccc(F)c2)cc1 3.61%, CC(C)(CNC(=O)c1cccc(S(=O)(=O)N2CCCCC2)c1)N1CCOCC1 5.12%, Cc1ccc(CNC(=O)COC(=O)C2CCN(S(=O)(=O)c3cccs3)CC2)cc1 7.64%, O=C(N=Nc1c(O)[nH]c2ccccc12)c1ccc2c(c1)OCO2 5.2%, Oc1[nH]c2ccccc2c1N=Nc1ccccc1 6.5%, CCCCCn1c(CN2CCN(C(=O)c3ccco3)CC2)nc2c1c(=O)n(C)c(=O)n2C -1.47%, Cc1nnc(SCC(=O)c2ccc(Cl)cc2)n(N)c1=O 4.61%, O=C(CSc1nnc2ccccn12)c1ccc(Cl)cc1 5.28%, CCCCN(CC)C(=O)c1cc2cc3ccc(OC)cc3nc2o1 6.64%, Cc1ccc2nc(-c3ccc(NC(=O)CSc4nc(N)cc(=O)[nH]4)cc3)sc2c1 3.34%, Cc1ccc2nc(-c3ccc(NC(=O)COCC(=O)O)cc3)sc2c1 4.24%, CC1=CCC(C(=O)O)C(C(=O)Nc2ccc(-c3nc4ccc(C)cc4s3)cc2)C1 (stereo unspecified) 8.13%, Cc1cc(C)cc(N(CC(=O)Nc2ccc(-c3nc4ccc(C)cc4s3)cc2)S(C)(=O)=O)c1 -0.43%, Cc1ccc(C2(C)NC(=O)N(CC(=O)Nc3ccc(-c4nc5ccc(C)cc5s4)cc3)C2=O)cc1 (stereo unspecified) 2.88%, Cc1ccc2nc(-c3ccc(NS(=O)(=O)c4ccc(F)c(F)c4)cc3)sc2c1 -0.027%, Cc1ccc(C)c(-n2ccnc2SCC(=O)Nc2cccc(S(=O)(=O)NC3=NCCC3)c2)c1 10.6%, CCC(=O)Nc1c(C(=O)Nc2ccc3c(c2)OCCO3)oc2ccccc12 12.9%, N=c1cc(C2(O)CCCCC2)n2c(nc3ccccc32)s1 1.82%, Cc1ccnc(NC(=O)C2CC(=O)N(c3ccc4c(c3)OCCO4)C2)c1 (stereo unspecified) 3.35%, c1ccc(-c2nnc(-c3ccccn3)nn2)nc1 4.64%, CCC(=O)Nc1cc(C(=O)OCC(=O)c2ccccc2)ccc1C 18.1%, COC(=O)[C@H](CCSC)NC(=O)c1cccnc1SC 0.828%, O=C(CCN1C(=O)C2CCCCC2C1=O)Nc1nc2c(F)cc(F)cc2s1 (stereo unspecified) 11.7%, CN(c1ccc(C(=O)NCCSC(C)(C)C)cc1)S(=O)(=O)c1ccccc1 -1.26%, Cc1ccc(C)c(OCc2nc3ccccc3[nH]2)c1 14%, COc1ccc(NC(=O)N2CCCc3ccccc32)cc1 3.63%, COc1cccc(NC(=O)n2ncc3c(C)cccc32)c1 -11.3%, O=C(Cc1noc2ccccc12)Nc1ccccn1 12.4%, Cc1nc(C(C)NC(=O)CCc2nnc(CCCc3ccccc3)o2)c(C)s1 (stereo unspecified) 10.9%, c1ccc2nc(SCc3cn4ccccc4n3)cnc2c1 6.56%, CC(=O)Nc1ccc(-c2nc3ccccc3o2)cc1 7.88%, CC(=O)Nc1ccc2oc(-c3ccccc3)nc2c1 7.44%, O=C(N/N=C/c1ccc(F)cc1)c1ccccc1 6.49%, Cc1ccc(NC(=O)COc2ccc3c(c2)OCO3)c(Cl)c1 10.7%, COc1ccc(C(=O)Cc2ccc3c(c2)OCO3)c(O)c1 11.2%, COc1ccc(/C=N/Nc2ccc([N+](=O)[O-])cc2)cc1O 10.8%, Cc1ccc(/C=N/NC(=O)c2cccs2)cc1[N+](=O)[O-] 7.64%, Cc1c(C(=O)OCC(=O)NCC2CCCO2)cccc1[N+](=O)[O-] (stereo unspecified) 7.65%, Cc1cc(-c2nnc(-c3cccc(Cl)c3)o2)no1 14.5%, O=C(/C=C/c1ccc(O)cc1)c1ccccc1 15.6%, COc1ccc(/C=C/C(=O)c2ccccc2)c(OC)c1 8.57%, O=S(=O)(c1ccccc1)n1ccc(-c2cnc(-c3ccccc3)s2)n1 9.35%, CC(C)c1cc(C(=O)NCCc2ccccc2)no1 8.37%, COc1ccc(NC(=O)c2cc(-c3ccco3)on2)cc1 9.44%, O=C(Nc1ccc(F)c(Cl)c1)c1cc(-c2ccco2)on1 13.2%, O=C(Nc1cccnc1Cl)c1cc(-c2ccco2)on1 12.4%, Cc1ccc(NC(=O)/C=C/c2ccc3c(c2)OCO3)nc1 8.44%, COc1ccc(CNC(=O)Nc2cccc(C)c2)cc1 8.1%, Cc1ccc(SCC(=O)NC(=O)NCCC(C)C)c(C)c1 13.2%, Cc1ccc(OCC(=O)Nc2ccc(Cl)cc2)c([N+](=O)[O-])n1 17.6%, Cc1ccc(C(=O)CCC2CCCCC2=O)cc1 (stereo unspecified) 9.76%, CCC(=O)Nc1cccc(-c2nc3ccc(C)cc3o2)c1 19.1%, Cc1ccc2nc(-c3cccc(NC(=O)c4ccc5c(c4)OCCO5)c3)oc2c1 7.37%, O=[N+]([O-])c1ccccc1N/N=C1\CCc2ccccc21 8.32%, O=C(NCc1nnc(SCC(=O)N2CCCc3ccccc32)o1)c1c(F)cccc1Cl 10.2%, COc1ccc(N=Cc2c(O)[nH]c3ccccc23)cc1 13%, Fc1ccc(-c2nc3ccccc3[nH]2)cc1 13.1%, CC(C)CSc1nnc2c(n1)[nH]c1ccccc12 3.64%, O=C(/C=C(\Nc1ccccc1)c1ccccc1)c1ccccc1 -0.624%, Cc1ccc(SCc2cn3cc(Cl)ccc3n2)cc1 7.16%, c1ccc2oc(SCc3cn4ccsc4n3)nc2c1 10.8%, O=C(CNC(=O)c1ccccc1F)c1ccccc1 0.87%, O=C(CCN1CCN(c2ccccc2)CC1)Nc1ccc(OCc2ccccc2)cc1 1.26%, Cc1ccnc(NC(=O)c2ccc(S(=O)(=O)N3CCC(C)CC3)cc2)c1 6.2%, CSc1ccc(/C=N/NC(=O)c2cc(O)cc(O)c2)cc1 15.1%, O=C(/C=C/c1ccc(OC2CSC2)cc1)c1ccccc1 2.74%, N=c1c2c(ncn1CCCO)Oc1c(ccc3ccccc13)C2c1ccccc1 (stereo unspecified) -1.09%, COc1ccc(O)c(/C=N/N2CCCCC2)c1 10.5%, COc1ccccc1CCc1nnc(CCC(=O)N(C)Cc2cccc3cnccc23)o1 7.69%, Clc1nc2ccccc2cc1/C=N/Nc1nc2ccccc2[nH]1 6.98%, C=CCn1cc(/C=N/Nc2nc3ccccc3[nH]2)c2ccccc21 6.37% [at 6 µM], C(=N\Nc1nc2ccccc2[nH]1)/c1ccc2c(c1)OCCO2 8.63%, Cc1nn(-c2ccccc2)c(C)c1/C=N/Nc1nc2ccccc2[nH]1 20.5%, Cc1ccsc1/C=N/Nc1nc2ccccc2[nH]1 13.7%, CC(/C=N/Nc1nc2ccccc2[nH]1)=C\c1ccccc1 6.18%, C(=N\Nc1nc2ccccc2[nH]1)/c1cccs1 6.38%, C(=N\Nc1nc2ccccc2[nH]1)/c1cccc2cccnc12 -6.2%, O=C(NCCc1ccccc1F)C(=O)Nc1nccs1 8.45%, CSc1ccccc1OCc1cc(C(=O)N2CCCC(C)C2)no1 (stereo unspecified) 18.5%, CCCC(=O)c1ccc(N2CCC(C)CC2)c(F)c1 8.52%, COc1ccc(C(=O)Nc2nnc(SCC(=O)Nc3ccc(NC(C)=O)cc3)s2)c(OC)c1 12.3%, Cc1ccc(NC(=O)c2ccc(F)cc2)nc1 15.3%, CCOC(=O)c1cnc2c(-c3ccccc3)cnn2c1N 7.17%, Cn1c(SCc2ccc(F)cc2)nnc1-c1ccccn1 13.4%, COC(=O)c1c(-c2ccc(SC)cc2)sc2ccc(OC)cc12 7.8%, O=C(O)c1cc(N/N=C/c2ccc(N3CCOCC3)cc2)ccc1Cl -1.2%, Cc1ccc(NC(=O)c2ccccn2)c(Br)c1 6.25%, Cc1cnc(NC(=O)c2ccccn2)s1 -0.046%, COc1ccc(NC(=O)Nc2ccc3oc(C)nc3c2)cc1 13%, Fc1ccccc1-c1cc2ncccc2cn1 11.5%, COc1ccc(C(=O)COC(=O)c2cccs2)cc1 8.71%, COc1cccc(C(=O)COC(=O)c2cccs2)c1 11.3%, CCn1c(COc2ccc(OC)cc2)nc2ccccc21 11.6%, COc1ccccc1OCc1cc(C(=O)N2CCN(C)C(c3ccccc3)C2)no1 (stereo unspecified) 15.3%, COc1cc(Cl)ccc1OCc1cc(C(=O)N(C)CC2CCCCO2)no1 (stereo unspecified) 8.88%, Cc1ccccc1Nc1nc(N)c2ccccc2n1 3.57%, Nc1nc(Nc2ccccc2)nc2ccccc12 2.38%, CCOC(=O)c1oc2nc3c(cc2c1N)CCCC3 8.93%, O=C(CSc1nnc(C2CC2)n1C1CC1)c1ccc(Br)s1 10.4%, Oc1ccccc1-c1cc(-c2ccc(F)cc2)n[nH]1 19.7%, Cc1ccccc1-c1cc(-c2ccccc2O)n[nH]1 20.9%, COC(=O)c1cc(C)nc(Nc2nc(C(N)Cc3ccc(Cl)cc3)cs2)n1 (stereo unspecified) -5.29%
